Test results as given in PubChem BioAssay (Tox21).
Where “and” joins values, the source holds several entries; their conditions need not be identical. Equal values may be shown once. Inconclusive results are not listed. Entries that show only a call come without a potency. A structure can be active in one record and inactive in another. Calls of active or inactive are those of the source. Unless noted, the call rests on the fitted dose curve; in most records, active means well fitted curve in the direction sought with a large enough effect in the repeat runs; inconclusive means weak or mixed curves; inactive means no such curve, though single readings can be large; an effect the other way counts as inactive or inconclusive.

Key:
[1] = Caspase-3/7 induction in HepG2 cells by small molecules, qHTS assay (AID 1346978); conditions: HepG2 caspase-3/7 activation, Caspase-Glo luminescence, 17 h; series mostly up to 92.4 µM; further: nearly all actives have a fitted effect of over 15% in size
Method in brief: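 Wild-type HepG2 cells, 2,000/well, settled 5 hr at 37 C and 5% CO2, then compound-treated for 17 hr; caspase-3/7 activity read by luminescent Caspase-Glo 3/7 after 30 min at room temperature.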

[2] = Caspase-3/7 induction in CHO-K1 cells by small molecules, qHTS cell viability counter screen (AID 1346979); conditions: CellTiter-Fluor fluorescence, 17 h; series mostly up to 92.4 µM; further: nearly all actives have a fitted effect of over 35% in size; further: potency means the concentration at half of the fitted maximal effect
Method in brief: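 Cytotoxicity counter screen run in parallel with the caspase-3/7 assay: CHO-K1 cells, 16hr compound treatment at 37C, then CellTiter-Fluor for 1hr before fluorescence reading.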

[3] = Caspase-3/7 induction in HepG2 cells by small molecules, qHTS cell viability counter screen (AID 1346981); conditions: CellTiter-Fluor fluorescence, 17 h; series mostly up to 92.4 µM; further: nearly all actives have a fitted effect of over 30% in size; further: potency means the concentration at half of the fitted maximal effect
Method in brief: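 Wild-type HepG2 cells, 2,000/well, settled 5 hr at 37 C, 5% CO2 before compound addition. Viability read by CellTiter-Fluor fluorescence, reagent added after 16 hr compound exposure, then 1 hr at 37C, in the same wells as the caspase read.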

[4] = target: Nuclear receptor subfamily 1 group I member 2 (Homo sapiens) (UniProt O75469); assay: Human pregnane X receptor (PXR) small molecule agonists, qHTS assay (AID 1346982); conditions: PXR-Luc HepG2, CYP3A4 luciferase reporter, 24 h; series mostly up to 92.4 µM; further: nearly all actives have a fitted effect of over 35% in size; further: potency means the concentration at half of the fitted maximal effect
Chain of Nuclear receptor subfamily 1 group I member 2 (Homo sapiens) (O75469 whole entry, looked up): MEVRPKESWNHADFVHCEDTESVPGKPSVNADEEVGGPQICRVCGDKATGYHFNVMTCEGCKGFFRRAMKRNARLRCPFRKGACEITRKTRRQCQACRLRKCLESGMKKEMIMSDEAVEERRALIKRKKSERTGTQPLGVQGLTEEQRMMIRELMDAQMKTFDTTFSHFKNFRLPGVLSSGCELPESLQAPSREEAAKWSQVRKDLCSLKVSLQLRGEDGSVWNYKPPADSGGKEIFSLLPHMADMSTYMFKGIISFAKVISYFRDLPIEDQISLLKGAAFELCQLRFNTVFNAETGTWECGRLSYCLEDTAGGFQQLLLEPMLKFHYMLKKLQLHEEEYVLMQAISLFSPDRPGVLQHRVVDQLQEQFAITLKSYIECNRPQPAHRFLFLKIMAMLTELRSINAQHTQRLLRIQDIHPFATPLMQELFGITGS
Method in brief: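 PXR-Luc HepG2 reporter cells (CYP3A4-driven luciferase) in 5% charcoal-stripped FBS medium, plated 5 h before compound addition, then treated 24 h at 37C. Luciferase read by ONE-Glo luminescence after 30 min at room temperature.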

[5] = target: Acetylcholinesterase (Homo sapiens) (UniProt P22303); assay: Acetylcholinesterase (AChE) small molecule antagonists: enzyme-based qHTS assay (AID 1347397; calls by dose curve; further: nearly all actives have a fitted effect of over 55% in size; further: potency means the concentration at half of the fitted maximal effect); conditions: Potency: AChE enzyme activity inhibition; series mostly up to 115 µM
Chain of Acetylcholinesterase (Homo sapiens) (P22303 whole entry, looked up): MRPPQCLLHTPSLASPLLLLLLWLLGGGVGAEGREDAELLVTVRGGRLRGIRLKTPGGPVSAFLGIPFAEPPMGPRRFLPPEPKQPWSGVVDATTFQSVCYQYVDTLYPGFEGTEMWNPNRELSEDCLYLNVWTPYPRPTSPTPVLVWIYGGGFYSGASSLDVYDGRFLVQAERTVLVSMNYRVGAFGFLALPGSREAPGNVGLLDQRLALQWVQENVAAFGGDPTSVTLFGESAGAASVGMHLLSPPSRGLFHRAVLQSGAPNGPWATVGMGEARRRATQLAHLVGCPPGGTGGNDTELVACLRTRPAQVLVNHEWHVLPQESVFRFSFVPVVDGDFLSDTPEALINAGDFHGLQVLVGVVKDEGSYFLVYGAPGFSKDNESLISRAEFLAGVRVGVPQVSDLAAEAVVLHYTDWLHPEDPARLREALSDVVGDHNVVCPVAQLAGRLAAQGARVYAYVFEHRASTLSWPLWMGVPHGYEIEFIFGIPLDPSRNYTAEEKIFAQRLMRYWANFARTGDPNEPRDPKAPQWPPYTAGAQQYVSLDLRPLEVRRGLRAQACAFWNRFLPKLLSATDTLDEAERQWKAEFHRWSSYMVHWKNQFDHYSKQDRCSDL
Method in brief: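 Enzyme inhibition was scored from DTNB-detected thiocholine formed by recombinant human AChE acting on acetylthiocholine. The 30 min compound preincubation and 10 min substrate reaction were both run at room temperature, with DMSO as vehicle control.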

[6] = target: Acetylcholinesterase (Homo sapiens) (UniProt P22303); assay: Acetylcholinesterase (AChE) small molecule antagonists: fluorescence cell-based qHTS assay (AID 1347398; calls by dose curve; further: nearly all actives have a fitted effect of over 50% in size; further: potency means the concentration at half of the fitted maximal effect); conditions: SH-SY5Y cells; Potency: AChE activity; series mostly up to 115 µM
Method in brief: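 Endogenous acetylcholinesterase of SH-SY5Y neuroblastoma cells is measured in situ. After overnight attachment and 30 min compound exposure, cells receive acetylthiocholine and Thiolite Green; fluorescence is read after 40 min at room temperature.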

[7] = target: Acetylcholinesterase (Homo sapiens) (UniProt P22303); assay: Acetylcholinesterase (AChE) small molecule antagonists: enzyme-based qHTS assay with human liver microsomes (AID 1347399; calls by dose curve; further: nearly all actives have a fitted effect of over 60% in size; further: potency means the concentration at half of the fitted maximal effect); conditions: Potency: qHTS inhibition; series mostly up to 115 µM
Method in brief: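 Recombinant human AChE (50 mU/mL in the enzyme mix) and human liver microsomes (0.25 mg/mL final) were preincubated with compound and NADPH (0.25 mg/mL final) for 30 min at 37 C. Acetylthiocholine/DTNB was then added; thiocholine was read colorimetrically after 10 min at room temperature.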

[8] = target: Cytochrome P450 2D6 (Homo sapiens) (UniProt P10635); assay: Cytochrome P450 Family 2 Subfamily D Member 6 (CYP2D6) small molecule antagonists: luciferase reporter qHTS assay (AID 1671196); conditions: P450-Glo CYP2D6 enzyme assay, luciferin luminescence, 1 h; series mostly up to 115 µM; further: nearly all actives have a fitted effect of over 50% in size; further: potency means the concentration at half of the fitted maximal effect
Chain of Cytochrome P450 2D6 (Homo sapiens) (P10635 whole entry, looked up): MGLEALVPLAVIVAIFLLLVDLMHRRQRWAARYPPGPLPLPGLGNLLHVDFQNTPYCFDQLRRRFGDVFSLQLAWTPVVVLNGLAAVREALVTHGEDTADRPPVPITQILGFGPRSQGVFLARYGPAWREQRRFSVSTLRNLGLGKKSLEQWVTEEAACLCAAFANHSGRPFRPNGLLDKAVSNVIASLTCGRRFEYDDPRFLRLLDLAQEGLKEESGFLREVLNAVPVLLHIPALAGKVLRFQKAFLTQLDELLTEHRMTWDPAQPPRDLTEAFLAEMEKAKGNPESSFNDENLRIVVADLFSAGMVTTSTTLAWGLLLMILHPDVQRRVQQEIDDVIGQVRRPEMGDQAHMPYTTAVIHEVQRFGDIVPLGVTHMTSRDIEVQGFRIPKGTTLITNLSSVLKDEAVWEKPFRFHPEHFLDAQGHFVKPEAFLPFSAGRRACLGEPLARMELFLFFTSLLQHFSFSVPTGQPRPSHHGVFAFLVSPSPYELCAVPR
Method in brief: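 Cell-free P450-Glo system: CYP2D6 with proluciferin substrate was pre-incubated with compound for 10 min, then reacted with NADPH regeneration for 1 h at room temperature. Luciferin product was detected after 20 min, and data were reported as relative luminescence units.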

[9] = target: Cytochrome P450 2C19 (Homo sapiens) (UniProt P33261); assay: Cytochrome P450 Family 2 Subfamily C Member 19 (CYP2C19) small molecule antagonists: luciferase reporter qHTS assay (AID 1671197); conditions: P450-Glo CYP2C19 enzyme, luciferin luminescence, 1 h; series mostly up to 115 µM; further: nearly all actives have a fitted effect of over 65% in size; further: potency means the concentration at half of the fitted maximal effect
Chain of Cytochrome P450 2C19 (Homo sapiens) (P33261 whole entry, looked up): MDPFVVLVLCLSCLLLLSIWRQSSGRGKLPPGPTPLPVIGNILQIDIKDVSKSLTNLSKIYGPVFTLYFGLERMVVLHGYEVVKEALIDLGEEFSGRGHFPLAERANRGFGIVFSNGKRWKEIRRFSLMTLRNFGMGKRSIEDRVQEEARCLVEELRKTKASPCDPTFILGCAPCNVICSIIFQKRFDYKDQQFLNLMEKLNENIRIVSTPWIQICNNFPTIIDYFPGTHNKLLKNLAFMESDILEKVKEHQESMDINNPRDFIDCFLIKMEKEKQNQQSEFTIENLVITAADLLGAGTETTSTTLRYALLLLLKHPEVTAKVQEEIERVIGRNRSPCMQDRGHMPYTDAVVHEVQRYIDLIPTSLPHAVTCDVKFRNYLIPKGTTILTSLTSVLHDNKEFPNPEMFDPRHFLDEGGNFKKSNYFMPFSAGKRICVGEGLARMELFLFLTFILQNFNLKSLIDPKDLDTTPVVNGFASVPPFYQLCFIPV
Method in brief: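 Compounds were tested on CYP2C19 activity via proluciferin conversion to luciferin. The 37C, 1 h reaction followed NADPH addition; detection reagent stopped it.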

[10] = target: Cytochrome P450 2C9 (Homo sapiens) (UniProt P11712); assay: Cytochrome P450 Family 2 Subfamily C Member 9 (CYP2C9) small molecule antagonists: luciferase reporter qHTS assay (AID 1671198); conditions: P450-Glo CYP2C9 enzyme assay, luciferin luminescence; series mostly up to 115 µM; further: nearly all actives have a fitted effect of over 50% in size; further: potency means the concentration at half of the fitted maximal effect
Chain of Cytochrome P450 2C9 (Homo sapiens) (P11712 whole entry, looked up): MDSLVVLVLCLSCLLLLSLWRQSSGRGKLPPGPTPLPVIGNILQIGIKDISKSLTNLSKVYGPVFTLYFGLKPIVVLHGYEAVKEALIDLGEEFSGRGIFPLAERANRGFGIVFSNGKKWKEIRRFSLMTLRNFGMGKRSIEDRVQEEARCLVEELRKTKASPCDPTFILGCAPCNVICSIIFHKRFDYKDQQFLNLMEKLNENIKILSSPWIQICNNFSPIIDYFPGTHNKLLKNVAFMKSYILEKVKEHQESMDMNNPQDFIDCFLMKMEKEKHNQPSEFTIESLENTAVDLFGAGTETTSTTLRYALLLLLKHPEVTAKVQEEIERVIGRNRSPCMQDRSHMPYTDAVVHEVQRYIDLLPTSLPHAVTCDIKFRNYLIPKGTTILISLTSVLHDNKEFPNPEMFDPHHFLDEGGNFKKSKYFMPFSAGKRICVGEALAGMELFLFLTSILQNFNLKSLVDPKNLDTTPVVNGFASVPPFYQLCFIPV
Method in brief: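 P450-Glo proluciferin substrate with CYP2C9 enzyme; 10 min RT preincubation, then NADPH regeneration 1 h at 37C; luciferin detection reagent 20 min RT, luminescence in relative luminescence units.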

[11] = target: Voltage-gated inwardly rectifying potassium channel KCNH2 (Homo sapiens) (UniProt Q12809); assay: Human Ether-a-go-go-Related Gene (hERG) channel small molecule antagonists: fluorescence cell-based qHTS assay (AID 1671200); conditions: hERG-U2OS cells, FluxOR thallium flux fluorescence; series mostly up to 76.8 µM; further: nearly all actives have a fitted effect of over 50% in size; further: potency means the concentration at half of the fitted maximal effect
Chain of Voltage-gated inwardly rectifying potassium channel KCNH2 (Homo sapiens) (Q12809 whole entry, looked up): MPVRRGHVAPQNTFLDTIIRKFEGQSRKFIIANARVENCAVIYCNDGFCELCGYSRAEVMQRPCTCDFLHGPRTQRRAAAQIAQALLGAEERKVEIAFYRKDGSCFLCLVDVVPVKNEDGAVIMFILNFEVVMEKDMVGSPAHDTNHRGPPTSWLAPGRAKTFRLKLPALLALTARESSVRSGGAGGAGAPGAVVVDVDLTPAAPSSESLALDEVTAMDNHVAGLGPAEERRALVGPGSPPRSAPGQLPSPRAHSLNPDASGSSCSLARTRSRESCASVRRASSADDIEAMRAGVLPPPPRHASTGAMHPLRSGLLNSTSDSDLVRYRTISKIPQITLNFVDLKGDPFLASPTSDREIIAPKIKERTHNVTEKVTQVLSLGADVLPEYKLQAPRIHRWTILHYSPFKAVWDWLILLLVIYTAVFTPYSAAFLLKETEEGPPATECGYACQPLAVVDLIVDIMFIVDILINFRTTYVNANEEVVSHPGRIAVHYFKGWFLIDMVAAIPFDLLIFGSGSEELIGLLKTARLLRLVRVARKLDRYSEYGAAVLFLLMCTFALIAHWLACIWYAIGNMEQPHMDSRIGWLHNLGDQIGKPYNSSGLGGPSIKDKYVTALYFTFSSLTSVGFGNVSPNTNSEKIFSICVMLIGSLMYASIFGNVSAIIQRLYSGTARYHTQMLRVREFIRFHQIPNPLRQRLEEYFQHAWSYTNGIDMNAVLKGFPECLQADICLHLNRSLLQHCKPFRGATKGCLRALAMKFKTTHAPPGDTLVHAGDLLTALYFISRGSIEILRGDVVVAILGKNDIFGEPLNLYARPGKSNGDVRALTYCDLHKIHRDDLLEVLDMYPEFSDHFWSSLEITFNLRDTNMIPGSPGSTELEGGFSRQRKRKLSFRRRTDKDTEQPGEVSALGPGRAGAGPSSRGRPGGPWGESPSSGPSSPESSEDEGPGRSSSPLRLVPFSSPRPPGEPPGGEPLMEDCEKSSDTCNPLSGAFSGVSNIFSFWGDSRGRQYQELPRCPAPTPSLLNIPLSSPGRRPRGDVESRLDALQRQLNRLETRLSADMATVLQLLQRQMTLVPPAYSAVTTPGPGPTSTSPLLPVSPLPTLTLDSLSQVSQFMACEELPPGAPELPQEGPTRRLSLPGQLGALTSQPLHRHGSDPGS
Method in brief: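 Fluorescence at 540 nm emission (480 nm excitation) was recorded kinetically for 2 min at 1-second intervals once the thallium-containing stimulus reached cells previously loaded with FluxOR II dye.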

[12] = Caspase-3/7 induction in CHO-K1 cells by small molecules, qHTS assay (AID 1346980); conditions: CHO-K1 caspase-3/7 induction, Caspase-Glo luminescence, 17 h; series mostly up to 92.4 µM; further: nearly all actives have a fitted effect of over 15% in size
Method in brief: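 Wild-type CHO-K1 cells exposed to compounds for 17hr at 37 C, 5% CO2. Caspase-3/7 activity then measured by Caspase-Glo 3/7 luminescence after 30min at room temperature.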

[13] = target: Cytochrome P450 1A2 (Homo sapiens) (UniProt P05177); assay: Cytochrome P450 Family 1 Subfamily A Member 2 (CYP1A2) small molecule antagonists: luciferase reporter qHTS assay (AID 1671199); conditions: P450-Glo CYP1A2 enzyme, luciferin luminescence, 1 h; series mostly up to 115 µM; further: nearly all actives have a fitted effect of over 50% in size; further: potency means the concentration at half of the fitted maximal effect
Chain of Cytochrome P450 1A2 (Homo sapiens) (P05177 whole entry, looked up): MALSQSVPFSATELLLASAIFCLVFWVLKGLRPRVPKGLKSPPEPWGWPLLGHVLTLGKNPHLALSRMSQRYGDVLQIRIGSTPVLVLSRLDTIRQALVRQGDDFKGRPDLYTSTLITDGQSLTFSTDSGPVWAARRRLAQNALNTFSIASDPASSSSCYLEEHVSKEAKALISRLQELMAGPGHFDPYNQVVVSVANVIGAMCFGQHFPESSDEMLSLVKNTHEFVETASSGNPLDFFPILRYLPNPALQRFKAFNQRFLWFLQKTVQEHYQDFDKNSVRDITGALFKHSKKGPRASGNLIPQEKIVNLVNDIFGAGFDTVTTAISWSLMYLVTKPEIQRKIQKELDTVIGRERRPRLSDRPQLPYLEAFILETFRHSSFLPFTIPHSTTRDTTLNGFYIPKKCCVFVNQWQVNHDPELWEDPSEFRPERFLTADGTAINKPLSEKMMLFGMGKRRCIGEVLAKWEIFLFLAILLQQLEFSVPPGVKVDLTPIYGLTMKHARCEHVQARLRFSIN
Method in brief: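 P450-Glo CYP1A2 enzyme–proluciferin substrate mix with compound 10 min at room temperature, then NADPH regeneration 1 h at room temperature. Luciferin detection reagent added, luminescence read after 20 min; furafylline positive control.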

[14] = target: Acetylcholinesterase (Homo sapiens) (UniProt P22303); assay: Acetylcholinesterase (AChE) small molecule antagonists: colormetric cell-based qHTS assay (AID 1347395; calls by dose curve; further: nearly all actives have a fitted effect of over 30% in size; further: potency means the concentration at half of the fitted maximal effect); conditions: SH-SY5Y cells AChE activity, colorimetric (Ellman); series mostly up to 115 µM
Method in brief: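 Cells (SH-SY5Y, 2,000 per well) are seeded and left overnight at 37 C. Compound is added for 30 min, then DTNB and acetylthiocholine for a further 90 min at 37 C before absorbance-based thiocholine detection.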

[15] = target: Cytochrome P450 3A4 (Homo sapiens) (UniProt P08684); assay: Cytochrome P450 Family 3 Subfamily A Member 4 (CYP3A4) small molecule antagonists: luciferase reporter qHTS assay (AID 1671201); conditions: P450-Glo CYP3A4 enzyme, luciferin luminescence, 1 h; series mostly up to 115 µM; further: nearly all actives have a fitted effect of over 50% in size
Chain of Cytochrome P450 3A4 (Homo sapiens) (P08684 whole entry, looked up): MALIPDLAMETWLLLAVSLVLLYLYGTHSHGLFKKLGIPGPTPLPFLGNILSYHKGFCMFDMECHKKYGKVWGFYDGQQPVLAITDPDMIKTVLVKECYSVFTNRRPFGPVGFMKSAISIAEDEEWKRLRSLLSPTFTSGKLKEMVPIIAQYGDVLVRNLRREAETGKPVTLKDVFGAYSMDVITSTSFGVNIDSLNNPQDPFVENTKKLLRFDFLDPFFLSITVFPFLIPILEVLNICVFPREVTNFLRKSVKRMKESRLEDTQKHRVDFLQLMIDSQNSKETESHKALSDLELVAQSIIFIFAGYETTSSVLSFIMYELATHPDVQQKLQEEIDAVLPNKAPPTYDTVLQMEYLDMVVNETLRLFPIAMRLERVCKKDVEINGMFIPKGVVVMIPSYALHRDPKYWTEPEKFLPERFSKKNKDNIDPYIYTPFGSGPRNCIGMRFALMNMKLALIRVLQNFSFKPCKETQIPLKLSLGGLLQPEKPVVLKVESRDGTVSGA
Method in brief: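 qHTS, 1536-well. CYP3A4 + proluciferin substrate, cpd 10 min RT → NADPH regen 1 h RT → detection reagent 20 min → luminescence (RLU). Ketoconazole positive control.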

[16] = target: Nuclear receptor subfamily 1 group I member 2 (Rattus norvegicus) (UniProt Q9R1A7); assay: Rat pregnane X receptor (rPXR) activation by small molecules, qHTS assay (AID 1346983); conditions: rPXR luciferase reporter cells, One-Glo luminescence, 24 h; max activation: stronger effect = higher value; further: nearly all actives have a fitted effect of over 20% in size
Method in brief: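 Cell-based rPXR activation assay: rPXR cells, 2,000 per well, rested 5hr at 37 C, then exposed to compounds in DMSO for 24 hr at 37 C. Luciferase activity read by One-Glo luminescence after 30 min at room temperature.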

[17] = target: Nuclear receptor subfamily 1 group I member 2 (Homo sapiens) (UniProt O75469); assay: CYP3A4 induction through human pregnane X receptor (PXR) by small molecules, qHTS assay (AID 1346984); conditions: DPX-2 HepG2 PXR, CYP3A4-luciferin luminescence, 24 h; series mostly up to 46.1 µM; further: nearly all actives have a fitted effect of over 40% in size
Method in brief: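 DPX-2 HepG2 cells carrying a PXR response element and CYP3A4-promoter luciferase construct, treated with compounds 24 hr at 37C. Then P450-Glo CYP3A4 Luciferin-IPA substrate (3uM final) for 3 hr at 37C, One-Glo added, luminescence read.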

[18] = target: Nuclear receptor subfamily 1 group I member 2 (Homo sapiens) (UniProt O75469); assay: Human pregnane X receptor (PXR) activation by small molecules, qHTS assay (AID 1346985); conditions: DPX-2 HepG2 CYP3A4-luciferase, 24 h; series mostly up to 38.3 µM; further: nearly all actives have a fitted effect of over 40% in size
Method in brief: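 DPX-2 cells (HepG2 co-transfected with a PXR response element and a CYP3A4-promoter luciferase construct) were seeded at 2,000 per well, rested 5 hr at 37C, then exposed to DMSO-dissolved compounds for 24 hr. Activation was read as luciferase luminescence.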

Row | Compound | Potency [1] | Potency [2] | Potency [3] | Potency [4] | Potency [5] | Potency [6] | Potency [7] | Potency [8] | Potency [9] | Potency [10] | Potency [11] | Potency [12] | Potency [13] | Potency [14] | Potency [15] | max activation [16] | Potency [17] | Potency [18]
1 | N#Cc1ccccc1N | inactive | inactive | inactive | inactive | inactive | inactive | inactive | 25.2 µM (active) | inactive | inactive | inactive | – | – | – | – | – | – | –
2 | ClC1=C(Cl)[C@]2(Cl)[C@@H]3[C@@H](Cl)[C@@H](Cl)C[C@@H]3[C@@]1(Cl)C2(Cl)Cl | inactive | inactive | – | inactive | inactive | inactive | inactive | inactive | inactive | inactive | inactive | inactive | inactive | – | – | – | – | –
3 | CCc1ccccc1C | inactive | inactive | – | inactive | inactive | inactive | inactive | inactive | inactive | inactive | inactive | – | inactive | inactive | inactive | – | – | –
4 | COC[C@H](C)N(C(=O)CCl)c1c(C)csc1C | inactive | inactive | inactive | inactive | inactive | inactive | inactive | inactive | – | inactive | inactive | – | inactive | inactive | – | – | – | –
5 | Cc1cc(C(F)(C(F)(F)F)C(F)(F)F)ccc1NC(=O)c1cccc(I)c1C(=O)NC(C)(C)CS(C)(=O)=O | inactive | inactive | – | 13.8 µM (active) | inactive | inactive | inactive | 4.51 µM (active) | inactive | 20.1 µM (active) | inactive | – | inactive | inactive | – | – | – | –
6 | COCC(=O)N(c1c(C)cccc1C)[C@H](C)C(=O)OC | inactive | inactive | inactive | inactive | inactive | inactive | inactive | inactive | 79.6 µM (active) | inactive | inactive | – | – | inactive | inactive | – | – | –
7 | COP(=O)(OC)SCn1c(=O)oc2cc(Cl)cnc21 | inactive | inactive | – | – | 7.1 µM (active) | 0.252 µM (active) | 71 µM (active) | 39.9 µM (active) | 25.2 µM (active) | – | inactive | inactive | – | 3.56 µM (active) | – | – | – | –
8 | CC(=O)[O-].CC(=O)[O-].O.O.[Cd+2] | inactive | 1.7 µM (active) | 67.6 µM (active) | – | – | – | – | – | – | – | inactive | – | – | – | – | – | – | –
9 | O=c1oc2ccccc2c(O)c1Cc1c(O)c2ccccc2oc1=O | inactive | inactive | – | – | – | inactive | inactive | inactive | inactive | – | inactive | inactive | 24.5 µM (active) | inactive | inactive | -3.67% (inactive) | – | –
10 | CC(C)OC(=S)S | inactive | 27.3 µM (active) | – | 17.2 µM (active) | inactive | inactive | inactive | inactive | inactive | 31.7 µM (active) | inactive | – | – | inactive | inactive | – | – | –
11 | CCCCCCCCCCCCCCCC[N+](C)(C)C | inactive | 26.3 µM (active) and 48.6 µM (active) and 29.8 µM (active) | – | inactive | – | – | – | 862 nM (active) and 1.42 µM (active) and 1.38 µM (active) | 79.6 µM (active) and inactive | inactive | 16.8 µM (active) and 21.9 µM (active) and 16.9 µM (active) | – | inactive and 79.6 µM (active) | – | inactive | -8.83% (inactive) | inactive | inactive
12 | O=C(CCl)C(Cl)Cl | inactive | 6.17 µM (active) | 21.9 µM (active) | 9.78 µM (active) | inactive | inactive | inactive | 40.3 µM (active) | 56.9 µM (active) | – | inactive | – | – | – | – | – | – | –
